Measurements: PubChem BioAssay (EPA / NIEHS)
Values joined by “and” are separate entries in the source; they are usually repeats but may differ in a detail not shown here. Equal entries are not always repeated. Results filed as inconclusive are left out. A structure can be active in one record and inactive in another. Active and inactive are the calls of the source. Rule for the calls, unless noted: active = hit-call score of the fitted dose curve at least 0.9, where 1 is the maximum; inactive = score below 0.9.

Key:
[1] = read-out: Monokine induced gamma interferon (MIG), CXCL9 (gene 4283); test: BSK_3C_MIG: BioMAP Diversity Plus: 3C Assay for Monokine induced gamma interferon (MIG) Biomarker Activity (AID 2283021); conditions: primary human endothelial cells (HUVEC); actives raise or lower the signal;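 for AC50: MIG protein level measured by immunoassay in the treated endothelial cultures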
In short: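 Read-out is ELISA detection of MIG on human umbilical vein endothelial cells, taken 24 h after dosing. Gain or loss of signal was scored relative to DMSO controls using bidirectional curve fitting.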

[2] = read-out: Matrix Metallopeptidase 1 (MMP1), MMP1 (gene 4312); test: BSK_BE3C_MMP1: BioMAP Diversity Plus: BE3C Assay for Matrix Metallopeptidase 1 (MMP1) Biomarker Activity (AID 2283024); conditions: primary human bronchial epithelial cells; actives raise or lower the signal
In short: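 Human bronchial epithelial cells (BE3C system) exposed to compound for 24 h; MMP1 then quantified by ELISA. Activity was fitted in both directions relative to DMSO.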

[3] = BSK_3C_Vis: BioMAP Diversity Plus: 3C Assay for Morphology Visualization (AID 2283025); conditions: primary human endothelial cells (HUVEC);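 note: fitted both ways so gain or loss versus DMSO counts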;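 for AC50: light microscopy image of cell morphology used as background control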
In short: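 Chemicals were added to primary human umbilical vein endothelium, cells were incubated 24 h, and morphology was then visualized by light microscopy. Gain or loss of signal was fitted bidirectionally relative to DMSO.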

[4] = read-out: Pselectin, SELP (gene 6403); test: BSK_4H_Pselectin: BioMAP Diversity Plus: 4H Assay for Pselectin Biomarker Activity (AID 2283026); conditions: primary human endothelial cells (HUVEC); actives raise or lower the signal
In short: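 ELISA read-out of P-selectin on human umbilical vein endothelium after 24 h of dosing. Values derive from bidirectional fitting relative to DMSO. Parallel SRB protein staining flagged overt cytotoxicity.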

[5] = BSK_4H_SRB: Viability Assessment in the BioMAP Diversity Plus: 4H Assay (AID 2283027); conditions: primary human endothelial cells (HUVEC);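 note: cells exposed to compound for 24 h before staining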;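 for AC50: curves fitted both ways versus DMSO so AC50 may be loss or gain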
In short: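 Absorbance at 560 nm of SRB-stained total protein served as the viability read-out in confluent primary human umbilical vein endothelium 24 h after chemical treatment. Curves were fitted bidirectionally against DMSO as negative control.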

[6] = BSK_BE3C_SRB: Viability Assessment in the BioMAP Diversity Plus: BE3C Assay (AID 2283028); conditions: primary human bronchial epithelial cells;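 for AC50: fitted both ways so AC50 may mark signal gain or loss versus DMSO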
In short: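 Cytotoxicity read-out: SRB (0.1%) staining of TCA-fixed (10%) human lung bronchial epithelial cells, absorbance 560 nm, 24 h post-dosing. Curves fitted both directions relative to DMSO.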

[7] = read-out: Urokinase-type plasminogen activator receptor (uPAR), PLAUR (gene 5329); test: BSK_4H_uPAR: BioMAP Diversity Plus: 4H Assay for Urokinase-type plasminogen activator receptor (uPAR) Biomarker Activity (AID 2283030); conditions: primary human endothelial cells (HUVEC); actives raise or lower the signal
In short: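 uPAR level read by ELISA on HUVEC cultures (BioMAP 4H) 24 h post-dosing, analyzed for gain or loss relative to DMSO. Parallel SRB staining assessed overt cytotoxicity.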

[8] = read-out: Thrombomodulin, THBD (gene 7056); test: BSK_3C_Thrombomodulin: BioMAP Diversity Plus: 3C Assay for Thrombomodulin Biomarker Activity (AID 2283029); conditions: primary human endothelial cells (HUVEC); actives raise or lower the signal
In short: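 Read-out is ELISA of thrombomodulin on human umbilical vein endothelium 24 h after chemical dosing. Gain or loss of signal is scored relative to DMSO. Overt cytotoxicity is checked in parallel cultures by sulforhodamine B staining.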

[9] = BSK_3C_SRB: Viability Assessment in the BioMAP Diversity Plus: 3C Assay (AID 2283023); conditions: primary human endothelial cells (HUVEC);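 note: fitted both ways against DMSO so a hit may be signal rise or drop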
In short: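 Cytotoxicity readout in parallel HUVEC 3C cultures: after 24 h compound exposure, cells fixed with 10% TCA, stained with 0.1% SRB and read at 560 nm. Gain or loss relative to DMSO fitted.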

[10] = target: human Vitamin D Receptor (VDR), VDR (gene 7421) (UniProt P11473); test: ATG_VDR_TRANS: Attagene TRANS-FACTORIAL HepG2 Assay for human Vitamin D Receptor (VDR) (AID 2283022; active = hit-call score of the fitted dose curve at least 0.9, where 1 is the maximum)
In short: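 Transactivation by an exogenous VDR-Gal4 chimera in transiently transfected HepG2 cells was measured as reporter transcript level 24 hours after chemical treatment. RT-PCR products were analysed by capillary electrophoresis and fitted in the positive direction relative to DMSO.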

Chain of human Vitamin D Receptor (VDR), VDR (gene 7421) (P11473 whole entry, looked up, the tested form may be a part): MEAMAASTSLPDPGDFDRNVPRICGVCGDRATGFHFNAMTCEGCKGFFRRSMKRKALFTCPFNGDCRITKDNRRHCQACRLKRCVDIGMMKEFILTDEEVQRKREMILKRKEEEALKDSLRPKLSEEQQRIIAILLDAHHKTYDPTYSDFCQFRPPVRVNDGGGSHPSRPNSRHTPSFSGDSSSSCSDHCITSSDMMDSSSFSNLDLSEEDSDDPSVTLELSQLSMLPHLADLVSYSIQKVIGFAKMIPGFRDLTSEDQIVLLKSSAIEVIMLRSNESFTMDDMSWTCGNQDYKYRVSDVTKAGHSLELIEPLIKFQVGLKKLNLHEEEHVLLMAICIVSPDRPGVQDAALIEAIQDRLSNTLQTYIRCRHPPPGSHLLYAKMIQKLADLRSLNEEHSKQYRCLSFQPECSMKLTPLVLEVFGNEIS

Cc1[nH]c(=O)n(C(C)(C)C)c(=O)c1Cl
outcome [1]: inactive | outcome [2]: inactive | outcome [3]: inactive | outcome [4]: inactive | outcome [5]: inactive | outcome [6]: inactive | outcome [7]: inactive

N#CN
outcome [1]: inactive | outcome [2]: inactive | outcome [3]: inactive | outcome [4]: inactive | outcome [6]: inactive | outcome [8]: inactive | outcome [7]: inactive

CNC(=O)Oc1cccc(N=CN(C)C)c1
outcome [1]: inactive | outcome [2]: inactive | AC50 [3]: 39 µM (active) | outcome [4]: inactive | outcome [6]: inactive | outcome [7]: inactive

CN1CSC(=S)N(C)C1
outcome [1]: inactive | outcome [2]: inactive | AC50 [3]: 13.2 µM (active) | AC50 [4]: 6.08 µM (active) | outcome [5]: inactive | outcome [6]: inactive | outcome [7]: inactive

CCC(C)(NC(=O)c1cc(Cl)c(C)c(Cl)c1)C(=O)CCl (stereo not drawn)
AC50 [1]: 14.1 µM (active) | AC50 [2]: 27 µM (active) | AC50 [3]: 7.99 µM (active) | AC50 [4]: 12 µM (active) | AC50 [6]: 16.5 µM (active) | AC50 [7]: 26.1 µM (active)

O=C(NC(=O)c1c(F)cccc1F)Nc1ccc(OC(F)(F)C(F)OC(F)(F)F)c(Cl)c1 (stereo not drawn)
outcome [1]: inactive | outcome [2]: inactive | outcome [3]: inactive | outcome [4]: inactive | outcome [6]: inactive | outcome [7]: inactive

O=[N+]([O-])c1c(Cl)c(Cl)c(Cl)c(Cl)c1Cl
outcome [1]: inactive | outcome [2]: inactive | AC50 [3]: 37.5 µM (active) | outcome [4]: inactive | outcome [6]: inactive | outcome [8]: inactive | outcome [7]: inactive

CC(C)N(C(=O)COc1nnc(C(F)(F)F)s1)c1ccc(F)cc1
outcome [1]: inactive | outcome [9]: inactive | outcome [2]: inactive | outcome [3]: inactive | AC50 [4]: 11.1 µM (active) | outcome [6]: inactive | outcome [7]: inactive

CNC(=O)Oc1ccccc1OC(C)C
outcome [1]: inactive | outcome [9]: inactive | outcome [2]: inactive | outcome [3]: inactive | outcome [4]: inactive | outcome [6]: inactive | outcome [8]: inactive | outcome [7]: inactive

CCOC1Oc2ccc(OS(C)(=O)=O)cc2C1(C)C (stereo not drawn)
outcome [1]: inactive | outcome [2]: inactive | outcome [3]: inactive | outcome [4]: inactive | outcome [6]: inactive | outcome [7]: inactive

CCOc1nc(NC)nc(NC(=O)NS(=O)(=O)c2ccccc2C(=O)OC)n1
outcome [1]: inactive | outcome [9]: inactive | outcome [2]: inactive | outcome [3]: inactive | outcome [4]: inactive | outcome [6]: inactive | outcome [7]: inactive

COP(=O)(OC)OC=C(Cl)Cl
outcome [1]: inactive | outcome [2]: inactive | AC50 [3]: 9.8 µM (active) | AC50 [4]: 16.8 µM (active) | outcome [6]: inactive | outcome [8]: inactive | outcome [7]: inactive

C[C@H]1[C@H](c2ccc(Cl)cc2)SC(=O)N1C(=O)NC1CCCCC1
outcome [1]: inactive | AC50 [9]: 12.1 µM (active) | AC50 [2]: 12.8 µM (active) | AC50 [3]: 15.2 µM (active) | outcome [4]: inactive | AC50 [6]: 15.7 µM (active) | outcome [7]: inactive

COC(=O)c1ccccc1CS(=O)(=O)NC(=O)Nc1nc(OC)cc(OC)n1
outcome [1]: inactive | outcome [10]: inactive | outcome [2]: inactive | outcome [3]: inactive | outcome [4]: inactive | outcome [6]: inactive | outcome [7]: inactive

O=C(O)COc1ccc(Cl)cc1Cl
outcome [1]: inactive | outcome [10]: inactive | outcome [2]: inactive | outcome [3]: inactive | outcome [4]: inactive | outcome [6]: inactive | outcome [7]: inactive

ClC1C(Cl)C(Cl)C(Cl)C(Cl)C1Cl (stereo not drawn)
outcome [1]: inactive | outcome [2]: inactive | AC50 [3]: 38.6 µM (active) | outcome [3]: inactive | AC50 [4]: 5.2 µM (active) | outcome [4]: inactive | outcome [6]: inactive | outcome [7]: inactive

COc1cc(OC)nc(NC(=O)NS(=O)(=O)c2cc(NC=O)ccc2C(=O)N(C)C)n1
outcome [1]: inactive | outcome [2]: inactive | outcome [3]: inactive | outcome [4]: inactive | outcome [5]: inactive | outcome [6]: inactive | outcome [7]: inactive

CC(C)(C)C(O)/C(=C\c1ccc(Cl)cc1Cl)n1cncn1 (stereo not drawn)
outcome [1]: inactive | outcome [10]: inactive | AC50 [2]: 33.6 µM (active) | AC50 [3]: 37.2 µM (active) | AC50 [4]: 32.1 µM (active) | AC50 [7]: 27.9 µM (active)

CCCN(CCC)c1c([N+](=O)[O-])cc(C(F)(F)F)cc1[N+](=O)[O-]
outcome [1]: inactive | outcome [2]: inactive | AC50 [3]: 13.7 µM (active) | AC50 [4]: 36.5 µM (active) | outcome [6]: inactive | outcome [7]: inactive

Oc1ccc(Cl)cc1Cc1ccccc1
AC50 [1]: 36.8 µM (active) [middle of 7 runs] | AC50 [9]: 24.4 µM (active) [middle of 7 runs] | AC50 [2]: 32.8 µM (active) [middle of 7 runs] | AC50 [3]: 37.9 µM (active) and 14.7 µM (active) and 20 µM (active) | AC50 [4]: 28.2 µM (active) [middle of 7 runs] | AC50 [6]: 34.7 µM (active) [middle of 5 runs] | AC50 [7]: 34 µM (active) [middle of 7 runs]

CCc1ccc(C(=O)NN(C(=O)c2cc(C)cc(C)c2)C(C)(C)C)cc1
outcome [1]: inactive | outcome [2]: inactive | outcome [3]: inactive | outcome [4]: inactive | AC50 [5]: 17.7 µM (active) | AC50 [6]: 15.4 µM (active) | AC50 [7]: 24.2 µM (active)

CCC(C)(C)C(=O)OC1=C(c2ccc(Cl)cc2Cl)C(=O)OC12CCCCC2
AC50 [1]: 35.2 µM (active) | outcome [10]: inactive | AC50 [2]: 36.6 µM (active) | AC50 [3]: 29.4 µM (active) | AC50 [4]: 36.5 µM (active) | AC50 [6]: 31.3 µM (active) | AC50 [7]: 32 µM (active)

COc1nn(CSP(=S)(OC)OC)c(=O)s1
outcome [1]: inactive | outcome [2]: inactive | outcome [3]: inactive | outcome [4]: inactive | outcome [6]: inactive | outcome [7]: inactive

COC(=O)c1ccccc1S(=O)(=O)NC(=O)N(C)c1nc(C)nc(OC)n1
outcome [1]: inactive | outcome [2]: inactive | outcome [3]: inactive | AC50 [4]: 12.9 µM (active) | outcome [6]: inactive | outcome [8]: inactive | outcome [7]: inactive

CC1(c2ccc(Oc3ccccc3)cc2)OC(=O)N(Nc2ccccc2)C1=O (stereo not drawn)
AC50 [1]: 32.3 µM (active) | outcome [2]: inactive | AC50 [3]: 16.3 µM (active) | AC50 [4]: 31.7 µM (active) | AC50 [5]: 20 µM (active) | AC50 [6]: 27.5 µM (active) | AC50 [7]: 16.1 µM (active)

CCCN(CCOc1c(Cl)cc(Cl)cc1Cl)C(=O)n1ccnc1
outcome [1]: inactive | outcome [2]: inactive | outcome [3]: inactive | AC50 [4]: 33.8 µM (active) | AC50 [6]: 28.9 µM (active) | outcome [7]: inactive

O=C(Nc1ccccc1)Nc1cnns1
outcome [1]: inactive | outcome [10]: inactive | outcome [2]: inactive | outcome [3]: inactive | outcome [4]: inactive | outcome [6]: inactive | outcome [7]: inactive
